# Measurements reported in PubChem BioAssay (EPA / NIEHS).
# Results filed as inconclusive are left out. Some compounds were tested as several samples or in several runs, with calls that do not always agree. Active and inactive are the calls of the source. Rule for the calls: active = hit-call score of the fitted dose curve at least 0.9, where 1 is the maximum; inconclusive = response in the unintended direction; inactive = score below 0.9.
# Molecular target: Cellular tumor antigen p53 (Homo sapiens) (UniProt P04637)
# Sequence (P04637 whole entry, looked up): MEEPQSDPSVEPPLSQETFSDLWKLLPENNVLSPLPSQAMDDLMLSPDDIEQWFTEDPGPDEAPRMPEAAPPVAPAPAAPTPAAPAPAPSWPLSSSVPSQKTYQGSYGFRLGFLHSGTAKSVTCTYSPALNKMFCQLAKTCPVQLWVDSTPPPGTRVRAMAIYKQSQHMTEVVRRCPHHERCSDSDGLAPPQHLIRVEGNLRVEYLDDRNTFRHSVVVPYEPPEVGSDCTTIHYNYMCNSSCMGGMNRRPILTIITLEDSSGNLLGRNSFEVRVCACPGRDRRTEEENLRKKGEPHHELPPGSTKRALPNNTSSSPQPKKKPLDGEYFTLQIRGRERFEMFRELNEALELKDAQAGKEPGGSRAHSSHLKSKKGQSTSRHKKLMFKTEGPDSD
# Test: TOX21_p53_BLA_p5_ratio: Tox21 HCT-116 p53 Agonism Beta-lactamase Assay, Ratio, Phase 5 (AID 2283599)
# From the text: TOX21_p53_BLA_p5 is a cell-based, single-readout assay that uses HCT116, a human intestinal cell line, […] in a 1536-well plate.TOX21_p53_BLA_p5_ratio is an assay readout measuring reporter gene via receptor activity and designed using inducible reporter (beta lactamase induction) detected with GAL4 b-lactamase reporter gene. The signal is derived from the ratio of cleaved (ch2) to uncleaved (ch1) reporter gene substrate used as the measure of target activity.Data from the assay component TOX21_p53_BLA_p5_ratio was analyzed into 1 assay endpoint. This assay endpoint, TOX21_p53_BLA_p5_ratio, was analyzed in the positive analysis fitting direction relative to DMSO as the negative control and baseline of activity. Using a type of inducible reporter, gain-of-signal activity can be used to understand changes in the reporter gene as they relate to the gene TP53. Furthermore, this assay endpoint can be referred to as a primary readout, because this assay has produced multiple assay endpoints and this ratio serves a reporter gene function to understand target activity. To generalize the intended target to other relatable targets, this assay endpoint is annotated to the DNA binding intended target family, where the subfamily is tumor suppressor.
# Thawing Method: Place 14 mL of pre-warmed thaw medium into a 15 mL of conical tub. Remove the vial of cells to be thawed from liquid nitrogen and thaw rapidly by placing at 37C in a water bath with gentle agitation for 1-2 minutes. Decontaminate the vial by wiping with 70% ethanol before opening in a biological safety cabinet. Transfer the vial contents drop-wise into 14 mL of thaw medium in a sterile 15-mL conical tub. Centrifuge cells at 900 rpm for 4 minutes and resuspend in thaw medium. Transfer contents to the T75 tissue culture flask containing Thaw Medium and place flask in a humidified 37C/5% CO2 incubator. Switch to growth medium at first passage.Propagation Method: Aspirate medium, rinse once in DPBS, add 0.25% Trypsin/EDTA and swirl to coat the cell evenly. Add an equal volume of Growth Medium to inactivate Trypsin after 2-3 minutes incubation at 37C. Centrifuge cells at 900 rpm for 4 minutes and resuspend in growth medium. Cell should be passage or fed at least twice a week.Assay Protocol: Harvest cells from culture in growth medium and resuspend in assay medium. 2.2 Dispense 4000 cells/5 uL/well into 1536-well black/clear bottom plates using a Multidrop dispenser. After the cells were incubated at 37C for 5 hours, 23 nL of compounds dissolved in DMSO were transferred to the assay plate by a PinTool resulting in a 217-fold dilution. Incubate the plates for 16 hours at 37C, 5% CO2. Add 1 uL of 6X LiveBLAzer FRET B/G (CCF4-AM) Substrate Mixture to each well using a BioRAPTR dispenser and incubate the plates at room temperature for 2 hours. Measure fluorescence intensity at 460 and 530 nm emission and 405 nm excitation by an Envision detector. Data is expressed as the ratio of 460nm/530nm emissions. Add 4 uL of Cell-titer Glo to each well using BioRAPTR and incubate the plates at room temperature for 2 hours. Measure fluorescence intensity by a VewLux plate reader.
Structure (SMILES),outcome,AC50
COC(=O)c1c(C(F)F)nc(C(F)(F)F)c(C2=NCCS2)c1CC(C)C,inactive,
CO/N=C(/C1=NOCCO1)c1ccccc1Oc1ncnc(Oc2ccccc2Cl)c1F,inactive,
Clc1nc(Cl)nc(Nc2ccccc2Cl)n1,inactive,
O=C1C2CC=CCC2C(=O)N1SC(Cl)(Cl)Cl (stereo not given),inactive,19.5 µM (active)
COCC(C)N(C(=O)CCl)c1c(C)csc1C (stereo not given),inactive,
O=P(O)(O)CCCl,inactive,
N#CN=C1SCCN1Cc1ccc(Cl)nc1,inactive,
CCOC(=O)C(C)OC(=O)c1cc(Oc2ccc(C(F)(F)F)cc2Cl)ccc1[N+](=O)[O-] (stereo not given),inactive,
CC(C)N1C(=O)c2ccccc2NS1(=O)=O,inactive,
CCOP(=S)(OCC)Oc1nc(Cl)n(C(C)C)n1,inactive,
Cn1c(-c2ccccc2)cc(-c2ccccc2)[n+]1C,inactive,
CCN(CC)c1nc(C)cc(OP(=S)(OC)OC)n1,inactive,
COP(=S)(OC)Oc1ccc([N+](=O)[O-])c(C)c1,inactive,
CNC(=O)Oc1cccc2ccccc12,inactive,
COc1cc(Cl)c(OC)cc1Cl,inactive,
CSC(=O)c1c(C(F)F)nc(C(F)(F)F)c(C(=O)SC)c1CC(C)C,inactive,
CCOc1nc(C(Cl)(Cl)Cl)ns1,inactive,
COP(=O)(OC)O/C(C)=C/C(=O)N(C)C,inactive,
CN=C=S,inactive,
O=c1n(Cl)c(=O)n(Cl)c(=O)n1Cl,inactive,

Structure (SMILES),outcome,AC50
CCCCC(O)(Cn1cncn1)c1ccc(Cl)cc1Cl (stereo not given),,72.8 µM (active)
CC1(C)CCC(=Cc2ccc(Cl)cc2)C1(O)Cn1cncn1 (stereo not given),inactive,
CC(C)N1C(=O)N(c2ccccc2)CSC1=NC(C)(C)C,inactive,
O=C(Nc1ccccc1-c1ccc(Cl)cc1)c1cccnc1Cl,inactive,
CCN(CC)C(=O)C(C)Oc1cccc2ccccc12 (stereo not given),inactive,
COP(=S)(OC)SCn1nnc2ccccc2c1=O,inactive,
CC1(C)C(C(=O)OC(C#N)c2cccc(Oc3ccccc3)c2)C1(C)C (stereo not given),inactive,
CCSC(=O)N1CCCCCC1,inactive,
CNC(=O)N(C)c1nnc(C(C)(C)C)s1,inactive,
CC(C)Oc1cccc(NC(=O)c2ccccc2C(F)(F)F)c1,inactive,
COCC(=O)N(c1c(C)cccc1C)C(C)C(=O)OC (stereo not given),inactive,
N#Cc1c(Cl)cccc1Cl,inactive,
CC1(C)CON(Cc2ccccc2Cl)C1=O,inactive,
Nc1c(Cl)c(Cl)nc(C(=O)O)c1Cl,inactive,
N#Cc1c[nH]cc1-c1cccc2c1OC(F)(F)O2,,5.39 µM (active)
CCOP(=O)(OCC)Oc1nc(Cl)c(Cl)cc1Cl,,38.3 µM (active)
CCCCC(C#N)(Cn1cncn1)c1ccc(Cl)cc1 (stereo not given),inactive,
CC1(C)C(C=C(Cl)Cl)C1C(=O)OC(C#N)c1cccc(Oc2ccccc2)c1 (stereo not given),inactive,
CCOc1nc(F)cc2nc(S(=O)(=O)Nc3c(Cl)cccc3Cl)nn12,inactive,
